Measured values from PubChem BioAssay (NCATS).
Inconclusive results are not listed. Unmarked numbers belong to inactive results. Activity calls are given as the source filed them. Calls follow the shape of the dose curve; as a rule, active = well fitted inhibition curve with a large enough effect; inconclusive = small, poorly fitted or top-dose-only effect; inactive = flat fitted curve, though single readings scatter.

test: qHTS to identify inhibitors of the type 1 interferon - major histocompatibility complex class I in skeletal muscle: primary screen against the NCATS LOPAC collection (AID 1347405); conditions: iHSKM muscle cells, IFN-b-induced MHC-I HiBiT luminescence, 24 h; series mostly up to 45.9 µM; activity change, negative = inhibition: at the top concentration;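 also: lytic HiBiT luminescence reporting HLA-B protein level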
Text: Assay Submitter (PI): Travis B. Kinder Ph.D. & James Inglese Ph.D.
Assay Development and Screening Technology Laboratory (ADST)
National Center for Advancing Translational Sciences (NCATS), Rockville, MD
National Institute of Health (NIH), Bethesda, Maryland
Idiopathic inflammatory myopathies, collectively referred to as myositis, are a group of rare autoimmune diseases characterized by skeletal muscle inflammation, weakness, and usually accompanied by systemic pathologies of the skin, lungs, or vasculature. Current immunosuppressive therapies and glucocorticoids are often not curative and are accompanied by harsh side effects, especially in children with juvenile myositis. We initiated a drug repurposing and development program to identify more targeted, less toxic therapeutics to treat myositis. Although its cause is not known, muscle from a subset of patients have an abundance of the inflammatory type 1 interferon (IFN) and a down-stream product major histocompatibility complex class I (MHC class I), which are both thought to contribute to damage and weakness. We conducted quantitative high throughput screening on 6,576 compounds (4,679 unique) through a series of cell-based assays to identify those that inhibit the IFN-stimulated expression of MHC class I in muscle precursor cells (myoblasts). The compound identification and evaluation strategy utilized a primary screen with reporter-tagged MHC class I in genome-engineered myoblasts, ATP content counter screen for viability, HLA-ABC immunofluorescence secondary screen, and HLA-B RT-qPCR tertiary screen.
The primary screen utilized CRISPR/Cas9 genome-engineering of immortalized human myoblasts, C25cl48, where a pro-luminescent reporter HiBit was fused to the C-terminus of endogenous MHC class I allele HLA-B*08:01 (HLA-B HiBit myoblasts). HiBit is an 11 amino acid fragment of NanoLuc luminescent reporter (Promega Corporation), and when complexed to the larger LgBit fragment, the reconstituted enzyme produces light in the presence of furimazine substrate (Schwinn et al., 2018). Briefly, HLA-B HiBit myoblasts were plated into 1536-well plates, treated with 4.0 ng/ml human IFN-beta and 1,280 compounds from the Library of Pharmacologically Active Compounds 1280 library (LOPAC1280, Sigma Aldrich) in a 7-point, 1:4.3 titration with a high final concentration of 46 uM. After 24 hrs of treatment, cells were assayed by Nano-Glo HiBiT Lytic Detection System (Promega) and luminescence measured by a ViewLux 1430 Ultra HTS (Perkin Elmer).
Schwinn MK, Machleidt T, Zimmerman K, Eggers CT, Dixon AS, Hurst R, Hall MP, Encell LP, Binkowski BF, Wood K V. 2018. CRISPR-Mediated Tagging of Endogenous Proteins with a Luminescent Peptide. ACS Chem Biol 13:467-474. doi:10.1021/acschembio.7b00549
PROTOCOL TABLE (as described by Inglese et al., 2007)
SEQUENCE No. (e.g., 1, 2, 3, etc.); […] (e.g., Cells, Incubation, Reagent, etc.); VALUE; DESCRIPTION
1a; Cells; 5 uL; Use a Multidrop Combi (Thermo Scientific) to seed 350 cells/well into nine Greiner 1536 well white/solid bottom, high base, TC plates in 5 ul/well of iHSKM growth medium (GM) without dexamethasone into columns 1+2. Add metal lids with gas-exchange holes
1b; Cells; 5 uL; Use a Multidrop Combi (Thermo Scientific) to seed 350 cells/well into nine Greiner 1536 well white/solid bottom, high base, TC plates in 5 ul/well of iHSKM GM without dexamethasone + 4 ng/ml IFN-b into columns 3 - 48. Add metal lids with gas-exchange holes
2; Incubate; 1 hr; Incubate at 37 C, 5% CO2, 95% RH
3; Compounds; 23 nl; Use Pin Tool (Wako) to transfer DMSO control, ruxolitinib IFN-b inhibitor control [High Concentration = 80 uM final, 16-pt, 1:2 in duplicate], and library compounds in DMSO
4; Incubate; 24 hrs; Incubate at 37 C, 5% CO2, 95% RH
5; Dispense; 2.5 ul; Use BioRAPTR FRD (Beckman Coulter) to add HiBit lytic reagent
6; Incubate; 10 min; Incubate in the dark at ambient temperature for lysis
[…]
% is scaled to controls: 0 for no effect and ±100 for the full control effect; potency is read from the fitted curve at half-maximal effect.

| Structure (SMILES) | activity change, negative = inhibition | Potency |
| --- | --- | --- |
| COc1cc2nc(N3CCN(C(=O)C4COc5ccccc5O4)CC3)nc(N)c2cc1OC (stereo not given) | -4.37% | – |
| CC(C)C(=O)Nc1ccc([N+](=O)[O-])c(C(F)(F)F)c1 | -19.7% | – |
| CC(C)NCC(O)COc1ccc(CCOCC2CC2)cc1 (stereo not given) | -2.6% | – |
| CC(C)(C)C(=O)Oc1ccc(S(=O)(=O)Nc2ccccc2C(=O)NCC(=O)O)cc1 | 2.53% | – |
| CCc1cccc2c3c([nH]c12)C(CC)(CC(=O)O)OCC3 (stereo not given) | -11.4% | – |
| COc1ccc(C2CNC(=O)C2)cc1OC1CCCC1 (stereo not given) | -0.843% | – |
| COc1ccccc1N1CCN(CC(O)COc2cccc3ccccc23)CC1 (stereo not given) | 2.31% | – |
| CC12CC3CC(C)(C1)CC(N)(C3)C2 | -18% | – |
| CN1CCC(=C2c3ccccc3CC(=O)c3sccc32)CC1 | -0.201% | – |
| NC(=O)OCC(COC(N)=O)c1ccccc1 | 0.108% | – |
| COc1cc2nc(N(C)CCCNC(=O)C3CCCO3)nc(N)c2cc1OC (stereo not given) | -27.4% | – |
| C[C@](N)(Cc1ccc(O)c(O)c1)C(=O)O | 8.28% | – |
| O=c1[nH]cc(F)c(=O)[nH]1 | -2.51% | – |
| O=C(c1ccc(OCCN2CCCCC2)cc1)c1c(-c2ccc(O)cc2)sc2cc(O)ccc12 | -7.54% | – |
| O=c1c(-c2ccc(O)cc2)coc2cc(O)cc(O)c12 | – | 17.8 µM (active) |
| CN1CCN2c3ccccc3Cc3ccccc3C2C1 (stereo not given) | -0.921% | – |
| CCOC(=O)Nc1ccc(NCc2ccc(F)cc2)nc1N | -14.9% | – |
| COc1ccccc1OCCNCC(O)COc1cccc2[nH]c3ccccc3c12 (stereo not given) | -1.82% | – |
| OCCN(CCO)c1nc(N2CCCCC2)c2nc(N(CCO)CCO)nc(N3CCCCC3)c2n1 | -6.15% | – |
| CNCCCC12CCC(c3ccccc31)c1ccccc12 | -28.5% | – |

| Structure (SMILES) | activity change, negative = inhibition | Potency |
| --- | --- | --- |
| NC(CO)C(=O)NNCc1ccc(O)c(O)c1O (stereo not given) | -9.05% | – |
| Clc1ccc2c(c1)C(N1CCNCC1)=Nc1ccccc1O2 | -9.74% | – |
| CN1CCC(=C2c3ccccc3C=Cc3ccccc32)CC1 | -0.448% | – |
| O=C(CCCN1CCC(O)(c2ccc(Cl)cc2)CC1)c1ccc(F)cc1 | -0.391% | – |
| COc1nc(C)nc(Cl)c1NC1=NCCN1 | -5.75% | – |
| CN1CCN(C2=Nc3cc(Cl)ccc3Nc3ccccc32)CC1 | -16.5% | – |
| CCOC(=O)C(C)(C)Oc1ccc(Cl)cc1 | 2.68% | – |
| O=C1N(c2ccccc2)c2ccccc2C1(Cc1ccncc1)Cc1ccncc1 | -2.26% | – |
| NCCc1cnc[nH]1 | -10.1% | – |
| CC(C)NCC(O)c1ccc(O)c(O)c1 (stereo not given) | -7.83% | – |
| CC(CCc1ccc(O)cc1)NCCc1ccc(O)c(O)c1 (stereo not given) | -10.6% | – |
| CC[N+](CC)(CC)CCOc1cccc(OCC[N+](CC)(CC)CC)c1OCC[N+](CC)(CC)CC | -5.69% | – |
| Nc1nc2c(ncn2COC(CO)CO)c(=O)[nH]1 | 1.53% | – |
| Cc1cnc(C(=O)NCCc2ccc(S(=O)(=O)NC(=O)NC3CCCCC3)cc2)cn1 | -10.2% | – |
| Cc1cc(C(C)(C)C)cc(C)c1CC1=NCCN1 | -24.9% | – |
| CC1COc2c(N3CCN(C)CC3)c(F)cc3c(=O)c(C(=O)O)cn1c23 (stereo not given) | 10.2% | – |
| Cn1ccc2cc3c(cc21)CCN3C(=O)Nc1cccnc1 | 2.07% | – |
| Cc1ccc(C(=O)Nc2ccc(S(=O)(=O)O)c3cc(S(=O)(=O)O)cc(S(=O)(=O)O)c23)cc1NC(=O)c1cccc(NC(=O)Nc2cccc(C(=O)Nc3cc(C(=O)Nc4ccc(S(=O)(=O)O)c5cc(S(=O)(=O)O)cc(S(=O)(=O)O)c45)ccc3C)c2)c1 | -23.3% | – |
| Nc1c2c(nc3ccccc13)CCCC2 | -27.7% | – |
| NS(=O)(=O)c1cc2c(cc1Cl)NCNS2(=O)=O | 3.12% | – |
